# In PubChem BioAssay (NCATS):
# Inconclusive results are not listed. Where a call stands in place of a potency, no number is given. Activity calls are given as the source filed them. Unless noted, calls follow the shape of the dose curve; as a rule, active = well fitted curve in the direction sought with a large enough effect; inconclusive = small, poorly fitted or top-dose-only effect, or another doubt; inactive = no such curve, though single readings can be large; an effect the other way counts as inactive or inconclusive.
# What was measured:
# [1] = P-glycoprotein substrates identified in KB-8-5-11 adenocarcinoma cell line, qHTS therapeutic library screen (AID 1346987); also: nearly all actives have a fitted effect of over 65% in size
# How it was run: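 Compounds are pinned in dose-response onto KB-8-5-11 cells (500 cells/well, colchicine-free medium) and left 72 h at 37 degree C. CellTiter-Glo luminescence then yields AC50 values.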
# [2] = test system: Zika virus NS2B-NS3 protease (unlinked complex); test: Primary screen GU Rhodamine qHTS for Zika virus inhibitors: Unlinked NS2B-NS3 protease assay (AID 1347159); also: nearly all actives have a fitted effect of over 60% in size; also: potency is read from the fitted curve at half-maximal effect
# How it was run: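 Buffer 10 mM Tris-HCl pH 8.0, 0.01% Tween 20. Unlinked protease 25 nM; compound preincubation 15 min, RT, protected from light. Substrate Rhod110, 1.5 microM; ~15% conversion in 15 min.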
# [3] = test system: Zika virus NS2B-NS3 protease (linked construct); test: Primary screen NINDS Rhodamine qHTS for Zika virus inhibitors (AID 1347160); also: nearly all actives have a fitted effect of over 55% in size
# How it was run: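 Aprotinin served as in-plate control. Conditions: 25 nM linked NS2B-NS3, pH 8.0 Tris buffer, titrated compounds, 15 min preincubation and 15 min reaction with 1.5 microM Rhod110 substrate at room temperature.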
# [4] = biological target: Calcium and integrin-binding protein 1 (Homo sapiens) (UniProt Q99828); test: Primary qHTS for Identification of Calcium Integrin Binding Protein 1 (CIB1) Competitor (AID 1508620);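 also: GST tagged CIB1 binding a fluorescein labelled alphaIIb integrin peptide tracer; top concentration of the series differs between compounds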
# Chain of Calcium and integrin-binding protein 1 (Homo sapiens) (Q99828 whole entry, looked up): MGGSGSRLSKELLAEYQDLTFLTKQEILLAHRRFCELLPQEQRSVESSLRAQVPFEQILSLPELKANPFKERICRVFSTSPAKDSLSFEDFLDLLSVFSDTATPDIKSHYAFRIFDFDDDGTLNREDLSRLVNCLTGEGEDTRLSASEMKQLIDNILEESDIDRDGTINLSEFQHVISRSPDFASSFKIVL
# How it was run: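 Fluorescence polarization competition: CIB1-GST (1 uM final) preincubated with compound 15 min at room temperature, then FITC-labeled alphaIIb peptide (100 nM final) added for another 15 min. Polarization read at Ex 480/Em 540.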
# [5] = Primary redox qHTS assay for identification of artifact compounds. (AID 1845223)
# How it was run: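 Redox-cycling detection via DTT (250 uM final) oxidation coupled to Amplex Red (25 uM)/HRP (250 mU/mL) in HBSS. 15 min preincubation plus 30 min after DTT, room temperature. Ex/Em 525/598 nm; 4-parameter Hill fit against DMSO and 10 uM DA3003.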
# HACAT = test: qHTS assay to identify novel small-molecules to repurpose for Merkel cell carcinoma treatment (AID 1296009); conditions: MCC and control cell lines, CellTiter-Glo viability, 72 h; at 44.8 µM (top of the series) unless noted; also: nearly all actives have a fitted effect of over 60% in size
# How it was run: (§1)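 Viability readout: ATP luminescence (CellTiter-Glo) after 72 hr drug exposure at 37 degree celsius. Dose-response format was 8 points for NPC and 11 points for MIPE; data normalized to in-plate controls.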
# CAOV3 = test: Primary qHTS to identify gynecologic anti-cancer compounds using libraries of approved drugs and bioactive compounds (AID 1345084); conditions: Gynecologic cancer cell panel viability, ATPlite luminescence, 48 h; series mostly up to 57.5 µM; also: nearly all actives have a fitted effect of over 55% in size
# How it was run: (§2)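 In this quantitative HTS, cell killing is estimated from loss of ATP-dependent luciferase light. Cells see five compound concentrations over a 48 h exposure.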
# JEG-3 = test: as above; conditions: Gynecologic cancer cell panel viability, ATPlite luminescence, 48 h; series mostly up to 57.5 µM
# How it was run: as §2
# SKOV3 = test: as above; conditions: Gynecologic cancer cell panel viability, ATPlite luminescence, 48 h; series mostly up to 57.5 µM
# How it was run: as §2
# [6] = biological target: Cytochrome P450 2C9 (Homo sapiens) (UniProt P11712); test: Cytochrome P450 family 2 subfamily C member 9 (CYP2C9) small molecule antagonists: luciferase biochemical (cell-free) qHTS assay (AID 1645842; active = well fitted curve in the direction sought with a large enough effect in the repeat runs; an effect the other way counts as inactive or inconclusive; also: nearly all actives have a fitted effect of over 55% in size)
# Chain of Cytochrome P450 2C9 (Homo sapiens) (P11712 whole entry, looked up): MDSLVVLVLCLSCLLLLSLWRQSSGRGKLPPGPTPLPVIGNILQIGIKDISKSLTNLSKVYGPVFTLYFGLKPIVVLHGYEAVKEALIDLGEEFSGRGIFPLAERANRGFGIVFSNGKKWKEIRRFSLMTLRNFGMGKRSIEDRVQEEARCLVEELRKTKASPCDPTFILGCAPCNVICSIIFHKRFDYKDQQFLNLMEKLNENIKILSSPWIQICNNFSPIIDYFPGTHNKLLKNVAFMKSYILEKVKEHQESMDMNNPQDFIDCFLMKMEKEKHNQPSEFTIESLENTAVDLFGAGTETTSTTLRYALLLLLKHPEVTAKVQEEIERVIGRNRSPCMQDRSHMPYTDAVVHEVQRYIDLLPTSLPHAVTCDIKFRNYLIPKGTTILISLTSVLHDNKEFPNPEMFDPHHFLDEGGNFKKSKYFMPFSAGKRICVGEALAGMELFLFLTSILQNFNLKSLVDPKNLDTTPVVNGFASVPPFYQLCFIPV
# How it was run: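 P450-Glo CYP2C9 system: proluciferin substrate with enzyme in mix containing 0.4% BSA, 10 min at room temperature, then NADPH regeneration solution added and incubated 1 h at 37C. Detection reagent stopped reaction; luminescence read after 20 min as RLU.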
# [7] = biological target: Catechol O-methyltransferase (Homo sapiens) (UniProt P21964); test: Confirmatory Screen for Target Class Profiling of Small Molecule Inhibitors of Methyltransferases (AID 1745852); conditions: MTase-Glo luminescence, SAH detection, recombinant enzyme; measured here: COMT max response; stronger effect = lower value
# Chain of Catechol O-methyltransferase (Homo sapiens) (P21964 whole entry, looked up): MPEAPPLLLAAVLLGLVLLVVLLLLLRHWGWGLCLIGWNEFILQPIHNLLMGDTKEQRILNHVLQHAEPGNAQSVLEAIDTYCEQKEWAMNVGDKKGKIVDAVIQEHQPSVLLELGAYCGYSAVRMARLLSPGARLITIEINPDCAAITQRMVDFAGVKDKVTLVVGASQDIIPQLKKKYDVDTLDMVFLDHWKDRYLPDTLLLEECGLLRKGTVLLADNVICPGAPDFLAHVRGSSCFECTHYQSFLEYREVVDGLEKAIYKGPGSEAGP
# [8] = biological target: Guanidinoacetate N-methyltransferase (Homo sapiens) (UniProt Q14353); test: as above; conditions: activity change, negative = inhibition: at 57.3 µM (top of the series) unless noted
# [9] = biological target: Nicotinamide N-methyltransferase (Homo sapiens) (UniProt P40261); test: as above; conditions: MTase-Glo luminescence, SAH detection, recombinant enzyme; measured here: NNMT max response; stronger effect = lower value
# Chain of Nicotinamide N-methyltransferase (Homo sapiens) (P40261 whole entry, looked up): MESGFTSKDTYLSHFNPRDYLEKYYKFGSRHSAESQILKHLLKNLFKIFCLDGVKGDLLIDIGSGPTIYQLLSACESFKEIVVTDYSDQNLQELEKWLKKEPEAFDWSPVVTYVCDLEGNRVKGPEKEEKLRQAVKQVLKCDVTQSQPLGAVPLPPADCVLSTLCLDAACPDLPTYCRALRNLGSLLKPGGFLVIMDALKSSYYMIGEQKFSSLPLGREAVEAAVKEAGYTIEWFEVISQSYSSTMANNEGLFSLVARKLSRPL
# HeLa = test: Primary qHTS to identify gynecologic anti-cancer compounds using libraries of approved drugs and bioactive compounds (AID 1345084); conditions: Gynecologic cancer cell panel viability, ATPlite luminescence, 48 h; series mostly up to 57.5 µM; also: nearly all actives have a fitted effect of over 55% in size
# How it was run: as §2
# [10] = P-glycoprotein substrates identified in KB-3-1 adenocarcinoma cell line, qHTS therapeutic library screen (AID 1346986); also: nearly all actives have a fitted effect of over 60% in size
# How it was run: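 72 h cell-killing screen, 500 cells/well, CellTiter-Glo luminescence. Paired lines KB-3-1/KB-8-5-11; P-gp dependence checked by tariquidar co-treatment and HEK-293 MDR-19 versus empty-vector cells.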
# CRL-7250 = normal cell line; test: qHTS assay to identify novel small-molecules to repurpose for Merkel cell carcinoma treatment (AID 1296009); conditions: MCC and control cell lines, CellTiter-Glo viability, 72 h; series mostly up to 92 µM; also: nearly all actives have a fitted effect of over 60% in size
# How it was run: as §1
Compound,Potency [1],Potency [2],Potency [3],Potency [4],Potency [5],outcome (HACAT),Potency (CAOV3),Potency (JEG-3),Potency (SKOV3),Potency [6],activity [7],"activity change, negative = inhibition [8]",activity [9],Potency (HeLa),Potency [10],Potency (CRL-7250)
CC1CCCC(O)CC(=O)Cc2cc(O)cc(O)c2C(=O)O1 (centres undefined),inactive,inactive,inactive,inactive,inactive,inactive,inactive,inactive,inactive,–,–,–,–,–,–,–
COc1cc(N2CCN(C)CC2)ccc1N,inactive,inactive,inactive,inactive,–,–,inactive,inactive,inactive,inactive,-7.03%,-4.23%,-3.44%,inactive,–,–
COC1C=CC23c4cc5c(cc4COC2(O)CN(C)C3C1)OCO5 (centres undefined),inactive,–,inactive,inactive,inactive,inactive,inactive,inactive,–,–,–,–,–,inactive,inactive,–
C=CC/C=C\C/C=C\CCCCCCCc1cc(O)cc(O)c1,inactive,–,inactive,inactive,inactive,inactive,inactive,inactive,inactive,–,–,–,–,inactive,–,–
N#CC(O[C@@H]1O[C@H](CO)[C@@H](O)[C@H](O)[C@H]1O)c1ccccc1 (some centres undefined),inactive,inactive,–,inactive,–,–,inactive,inactive,inactive,–,–,–,–,inactive,–,inactive
CC(=O)O[C@@H]1[C@H]2CC[C@H]3[C@@](C)(O)[C@@H]4C[C@H](O)C(C)(C)[C@@]4(O)[C@H](O)C[C@@]13C[C@@]2(C)O,–,inactive,inactive,inactive,inactive,–,inactive,inactive,inactive,–,–,–,–,–,–,inactive
CN1CCc2cc3c(cc2C1C1OC(=O)c2c1ccc1c2OCO1)OCO3 (centres undefined),inactive,inactive,inactive,–,inactive,–,inactive,inactive,inactive,–,–,–,–,inactive,–,–
CN1CCc2cc3c(cc2[C@H]1[C@@H]1OC(=O)c2c1ccc1c2OCO1)OCO3,inactive,inactive,inactive,inactive,inactive,inactive,inactive,inactive,inactive,–,–,–,–,–,inactive,–
O=C1N[C@@H](Cc2ccccc2)CN2CCCC[C@@H]12,inactive,inactive,inactive,inactive,–,inactive,inactive,inactive,inactive,–,–,–,–,inactive,–,–
COc1ccsc1CNCC[C@@]1(c2ccccn2)CCOC2(CCCC2)C1,inactive,inactive,inactive,inactive,inactive,–,inactive,inactive,inactive,inactive,–,–,–,inactive,–,–
CC[C@H]1C2CC3[C@@H]4N(C)c5ccccc5[C@]45C[C@@H]([C@H]2[C@H]5O)N3[C@H]1O,inactive,inactive,–,–,–,inactive,inactive,inactive,inactive,–,–,–,–,inactive,–,–
C/C=C1/CN2CC[C@]34C(=Nc5ccc(OC)cc53)C2C[C@@H]1C4(CO)C(=O)OC (some centres undefined),inactive,inactive,inactive,inactive,inactive,inactive,inactive,inactive,inactive,–,–,–,–,inactive,–,–
c1cncc(OC[C@@H]2CCN2)c1,inactive,inactive,inactive,–,inactive,–,inactive,inactive,inactive,inactive,–,–,–,inactive,–,–
Cc1c(Cl)c(OCC(=O)N2CCN(C)CC2)nc2sc(C(=O)NC3CC3)c(N)c12,inactive,inactive,inactive,–,inactive,–,inactive,inactive,inactive,–,–,–,–,inactive,inactive,–
COC(=O)[C@]12CCCC(C)(C)C1CCc1cc(C(C)C)c(O)c(O)c12 (some centres undefined),inactive,4.47 µM (active),–,inactive,–,inactive,inactive,inactive,inactive,–,–,–,–,inactive,–,–
Oc1ccc2c3c1O[C@H]1c4[nH]c5c(N=C=S)cccc5c4C[C@@]4(O)[C@@H](C2)N(CC2CC2)CC[C@]314,–,–,–,–,inactive,inactive,inactive,–,inactive,–,–,–,–,inactive,–,–
CC(=O)O[C@H]1CN2CCC1CC2,inactive,–,inactive,inactive,inactive,–,inactive,inactive,inactive,–,–,–,–,inactive,inactive,–
